Assay results reported in PubChem BioAssay AID504843 (Broad Institute, 2011).
Out of some 1,200 compounds screened, about 360 (30%) were called active. How the calls were made is not given here. Not all results are given here. Entries with a potency or affinity are not part of this list.

Assay: antibacterial activity by ATP level – BacTiter-Glo luminescence, cherry-picked samples, counter-screen, dose response (AID 504843);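 further: growth measured after 8 h incubation at 30 °C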
Details: bacterial growth; series mostly up to 15 µM

SMILES	outcome
COC(c1ccccc1)c1nnc(CCC(=O)N(C)C(C2CC2)C2CC2)o1 (centres undefined)	inactive
O=C(Nc1ccccc1F)C1CCN(C(=O)Cc2ccccc2)CC1	inactive
O=C(CCNC(=O)C1CCN(S(=O)(=O)c2ccc(F)cc2)CC1)Nc1nccs1	inactive
CC(=O)Nc1ccc(NC(=O)CSc2ccccn2)cc1	inactive
O=C(CCC(=O)Nc1ccccc1)N/N=C/c1ccncc1	inactive
C/C=C(/C)C(=O)Nc1cccc(C2=NOC3(C2)C[C@H](C(N)=O)N(C(=O)c2ccc(Cl)cc2)C3)c1 (some centres undefined)	inactive
Cc1ccc(S(=O)(=O)N2CCC(C(=O)Nc3nnc(C)s3)CC2)cc1	inactive
Cc1nc2ccc(NC(=O)C3CCN(S(=O)(=O)c4cccs4)CC3)cc2s1	inactive
Cc1noc(C)c1COc1ccccc1C(=O)NC1CCC(C)CC1 (centres undefined)	inactive
N#Cc1cccc(C(=O)OCC(=O)NCc2ccco2)c1	inactive
Cc1cccc(N(CC(=O)NC(C)(C)C)C(=O)CCC(=O)Nc2nccs2)c1	inactive
CS(=O)(=O)N(CC(=O)NC1CCCC1)c1cccc(F)c1	inactive
O=c1cc(O)nc[nH]1	inactive
CCOc1cc(C(=O)N2CCCN(C)CC2)cc(OCC)c1OCC	inactive
O=C(Cn1cc2c(n1)CCCCC2)N1CCc2ccccc2C1	inactive
COc1ccc(CN(C(=O)/C=C/c2ccccc2Cl)C2CCS(=O)(=O)C2)cc1 (centres undefined)	inactive
Cn1c(-c2ccccc2)cnc1SCc1nc2ccccc2c(=O)[nH]1	inactive
CCOC(=O)c1c(NC(=O)CSc2n[nH]c(CNc3ccccc3)n2)sc(C)c1C	inactive
Cc1nn2c(COc3ccc(NC(=O)c4ccccc4Cl)cc3)nnc2c2ccccc12	inactive
COc1ccc(NC(=O)c2ccc(Oc3ncccn3)cc2)cc1	inactive
COc1ccc(NC(=O)Cn2ncc(Cl)c(Cl)c2=O)cc1S(=O)(=O)N1CCOCC1	inactive
CCn1ccnc1CN(C)C(=O)c1cc(COc2ccc(Cl)cc2OC)on1	inactive
CCN(CC(=O)NCc1ccc(F)cc1)CC(=O)Nc1ccc(S(=O)(=O)N2CCCC2)cc1	inactive
COc1ccccc1OCCNC(=O)Cc1ccc(S(=O)(=O)N2CCOCC2)s1	inactive
O=C(CSc1nc(O)c(Cc2ccccc2F)c(=O)[nH]1)N1CCCCCC1	inactive
COc1ccc(-c2csc(NC(=O)C3COc4ccccc4O3)n2)cc1OC (centres undefined)	inactive

SMILES	outcome
COc1ccc2c(c1)c(C(O)CN1CCC(Cc3ccccc3)CC1)c(C)n2C (centres undefined)	inactive
O=C(CN1CCN(c2ccc(O)cc2)CC1)Nc1ccc2c(c1)OCCO2	inactive
Cc1c(Nc2ncnc3c2cnn3-c2ccccc2)c(=O)n(-c2ccccc2)n1C	inactive
CCOc1ccc(S(=O)(=O)N2CCCCC2)cc1NC(=O)CN1C(=O)NC(CC)(c2ccccc2)C1=O (centres undefined)	inactive
COc1ccc(S(=O)(=O)N2CCOCC2)cc1NC(=O)c1ccc2c(c1)OCO2	inactive
Cc1cc(C)c(C(N)=O)c(Nc2ccc3c(c2)OCCO3)n1	inactive
CCN(CC)CCn1c(=N)n(CC(O)COc2cccc(C)c2)c2ccccc21 (centres undefined)	inactive
Cc1ccc(CC(=O)NCCS(=O)c2ccc(Cl)cc2)cc1 (centres undefined)	inactive
O=C(CN1CCN(Cc2ccc(Cl)cc2)CC1)N/N=C/c1c[nH]c2ccccc12	inactive
CCOC(=O)[C@H]1[C@H]2COc3ccc(OC)cc3[C@H]2N2C(=O)CN(Cc3ccccc3)C(=O)[C@@]12C	inactive
O=C(CSc1nccc(=O)[nH]1)c1cc2ccccc2o1	inactive
Cc1ccc(S(=O)(=O)N2CCOCC2)cc1NC(=O)c1cc2ccccc2oc1=O	inactive
CC(O/N=C/c1ccc(OC(F)F)cc1)C(=O)Nc1cccc(S(=O)(=O)N2CCOCC2)c1 (centres undefined)	inactive
COc1ccc(N2CCN(C3CC(=O)N(c4ccc5c(c4)OCCO5)C3=O)CC2)cc1 (centres undefined)	inactive
CCOC(=O)C1=C(C)Nc2ncnn2C1c1cc(Br)ccc1F (centres undefined)	inactive
COC(=O)c1ccc(NC(=O)N2CCC(O)(c3cccnc3)CC2)cc1	inactive
Cc1ccc(C(=O)Nc2nc(C)c(C(=O)Nc3ccc4c(c3)CCC4)s2)cc1	inactive
CC(=O)Nc1sc(NC(=O)c2ccccc2)nc1-c1cccs1	inactive
CCCN(C(=O)Cn1c(C(F)(F)F)nc2ccccc21)C1CCS(=O)(=O)C1 (centres undefined)	inactive
CC(C)=CCC/C(C)=C/CNC(=O)C[C@H]1C[C@H](C(=O)N2CCOCC2)[C@@]2(C)c3[nH]c4ccc(Cl)cc4c3CCN2C1=O	inactive
CC(=O)CSc1ncnc2sc3c(c12)CCC(C)C3 (centres undefined)	inactive
CCOCCCNC(=O)c1ccc(Cn2c(=S)[nH]c3c([nH]c4ccc(OC)cc43)c2=O)cc1	inactive
CCOC(=O)Cc1c[nH]c2ccc([N+](=O)[O-])cc12	inactive
O=C(Nc1ccccc1Oc1ccccc1)c1ccc(Br)o1	inactive
O=C(NCc1ccccc1)c1ccc(F)c(F)c1	inactive
O=C(N/C(=C/c1ccccc1)C(=O)N1CCCCC1)c1ccc(Br)o1	inactive

SMILES	outcome
CN(CC(=O)NCc1cccnc1)S(=O)(=O)c1ccccc1	inactive
O=C(CSc1ncnc2nc[nH]c12)c1ccc2ccccc2c1	inactive
O=C1NC(=O)C(c2ccccc2)(c2ccccc2)N1	inactive
CCN(CC)CC(=O)Nc1ccc(C)cc1C(=O)c1ccccc1	inactive
COc1cc(OC)cc(C(=O)N(CN2CCCC2=O)c2ccccc2OC)c1	inactive
CC(C)(C)NC(=O)C[C@H]1C[C@H](C(=O)N2CCOCC2)[C@@]2(CCC3CCCC3)c3[nH]c4cc(-c5ccco5)ccc4c3CCN2C1=O	inactive
CC(C)[C@@H](C(=O)N1CCNCC1)n1cc(CCO)nn1	inactive
Cc1nc(N)nc(Cl)c1Cc1ccc(Cl)cc1	inactive
COc1cccc(COC(=O)C2CC(=O)N(Cc3ccco3)C2)c1OC (centres undefined)	inactive
CC(NC(=O)Nc1nccs1)(C(F)(F)F)C(F)(F)F	inactive
NC(=O)c1ccccc1NC(=O)COc1ccc2c(c1)OCO2	inactive
COC(=O)c1cnc(NNS(=O)(=O)c2ccc(C(F)(F)F)cc2)nc1C(F)(F)F	inactive
COCn1c(-c2cccc(Br)c2)nc2ccccc21	inactive
CNC(=O)C1CCN(S(=O)(=O)c2c(C)noc2/C=C/c2cccc(OC)c2)CC1	inactive
O=C(c1ccc2nc[nH]c2c1)N1CCN(c2ncc(C(F)(F)F)cc2Cl)CC1	inactive
Cc1ccc(NC(=O)c2cccs2)cc1S(=O)(=O)Nc1cccc(Cl)c1	inactive
O=C1c2ccccc2CC1Sc1nnc(-c2ccncc2)o1 (centres undefined)	inactive
CC1=CC(=O)[C@@H](O)[C@@H](c2ccccc2Br)N1C	inactive
COc1ccc(NC(=O)CC2(CC(=O)O)CCCC2)cn1	inactive
COc1ccc2[nH]c(C(=O)N(C)c3ccc(F)cc3F)cc2c1	inactive
COc1cccc(NC(=O)CSc2nc3ccccc3c(=O)n2CCCC(=O)NCC2CCCO2)c1 (centres undefined)	inactive
O=C(CSc1cn(CCNC(=O)c2c(F)cccc2F)c2ccccc12)NCC1CCCO1 (centres undefined)	inactive
C=CCn1c(C)cc(C(=O)CSc2nnc3c(Cl)cc(Cl)cn23)c1C	inactive
CCN(C1CCS(=O)(=O)C1)S(=O)(=O)c1cc(C)ccc1C (centres undefined)	inactive
Fc1ccc(-n2c(-c3ccc4ccccc4n3)n[nH]c2=S)cc1Cl	inactive
C=CCOc1cccc(C(=O)N2CCCC(CCC(=O)NCc3ccccc3F)C2)c1 (centres undefined)	inactive

SMILES	outcome
CC(C)c1cc(C(N)=O)c(NC(=O)c2cccc(COc3ccc(Cl)cc3)c2)s1	inactive
O=C(CSc1nc2ccccc2c(=O)[nH]1)N1CCN(c2ccccc2F)CC1	inactive
CC(=O)N1c2ccc(S(=O)(=O)N3CCC(C(=O)N4CCN(c5ccccc5F)CC4)CC3)cc2CC1C (centres undefined)	inactive
CC(C)c1ccc(C2C(C#N)=C(N)Oc3c2oc(CO)cc3=O)cc1 (centres undefined)	inactive
COC(=O)COc1ccc(-n2cnnn2)cc1	inactive
Cc1cccc(N(CC(=O)Nc2cccnc2)S(C)(=O)=O)c1	inactive
O=C(Nc1c2c(nn1-c1ccccc1)CS(=O)(=O)C2)c1cccs1	inactive
COc1ccc(-c2nc3ccccc3o2)cc1NC(=O)c1ccc(Br)o1	inactive
O=C(NNC(=S)Nc1cccc(Cl)c1)c1ccccc1OC(F)F	inactive
CC1CC(OC(=O)C(O)c2ccccc2)CC(C)(C)N1C (centres undefined)	inactive
NC(=O)NC(=O)CSc1nc2sc(-c3ccccc3)cc2c(=O)n1-c1ccccc1	inactive
CCOc1ccc(-n2c(SCC(=O)O)nc3sc4c(c3c2=O)CCCC4)cc1	inactive
CCNc1nc(NC(C)(C)C)nc(N(CC)n2cnnc2)n1	inactive
O=C(NCC1CCCO1)C1CCCN(S(=O)(=O)c2ccc(F)cc2)C1 (centres undefined)	inactive
CCCCS(=O)(=O)N1CCCC(C(=O)Oc2ccc(Cl)cc2)C1 (centres undefined)	inactive
COc1ccccc1C(C[N+](=O)[O-])c1c[nH]c2ccccc12 (centres undefined)	inactive
CCOC(=O)[C@H]1[C@H]2COc3ccc(Cl)cc3[C@@H]2N2C(=O)[C@H](C)NC(=O)[C@@]12C	inactive
O=C(c1ccc(-n2cncn2)c([N+](=O)[O-])c1)N1CCN(S(=O)(=O)c2ccc(Br)cc2)CC1	inactive
Cc1cc(C(=O)c2ccccc2)c(NC(=O)CCl)s1	inactive
CCCC(C(=O)NNC(=O)c1cc(C)oc1C)c1ccccc1 (centres undefined)	inactive
O=C(O)c1ccc(/C=C2\SC(=Nc3ccccc3)N(c3ccccc3)C2=O)cc1	inactive
CCC1CCCCN1CCNC(=O)CNS(=O)(=O)c1ccc2nc(C)sc2c1 (centres undefined)	inactive
Cc1ccccc1NC(=O)NCCN1C(=O)C2C3C=CC(C3)C2C1=O (centres undefined)	inactive
CCOc1ccc(NC(=O)CN2C(=O)/C(=C3\SC(=S)N(C4CCS(=O)(=O)C4)C3=O)c3ccccc32)cc1 (centres undefined)	inactive
COc1cc(C(=O)Oc2cc(C)cc(C)c2)cc(OC)c1OC	inactive
COc1ccc(C(=O)Nc2cnn(Cc3ccc(Cl)cc3)c2)cc1OC	inactive
